# Spn PMK inh: inhibitors of Streptococcus pneumoniae phosphomevalonate kinase | purified PMK, PK/LDH-coupled NADH absorbance 340 nm | 65,000 compounds, 0.49% hits | inhibition, % at 10 µM;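 active = top-ranked compounds by inhibition in the single 10 µM screen, taking a fixed number of the strongest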;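 note: 0% = full reaction with DMSO carrier and 100% = background rate without enzyme reaction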
# A340 absorber: absorbance at 340 nm; compound absorbance at 340 nm, fold over control; 65,000 tested, under 10 active; fold change at 10 µM;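 active = at 10 µM dose, initial 340 nm absorbance at least 2 fold that of control wells; inactive = change under 2 fold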;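 note: initial absorbance extrapolated from kinetic A340 decline of NADH oxidation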
# MK inhibit: S. pneumoniae mevalonate kinase inhibition | purified MK, PK/LDH-coupled NADH absorbance 340 nm | inhibition, % at 10 µM | 65,000 compounds, 0.48% hits | AID 555;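 active = ranked among the strongest by inhibition in the single 10 µM screen, a fixed top-ranked set picked for dose follow-up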
# DPM-DC inhibit: blocks S. pneumoniae diphosphomevalonate decarboxylase. calls only at 10 µM. purified DPM-DC, PK/LDH coupled NADH fluorescence. AID 556. 65,000 compounds, 0.49% hits;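 active = the 320 compounds with the highest percent inhibition in the single-dose primary screen, excluding strongly autofluorescent ones, cut at about 32% in these data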;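 note: kinetic rate of NADH fluorescence loss reporting ADP formed by the decarboxylase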
# Fluor 339 460: intrinsic fluorescence of library compounds, ex339/em460 – biochemical, MLSMR library, data from DPM-DC assay, artefact control, profiling panel | fluorescence fold increase at 10 µM | AID 709 | compound autofluorescence, ex339/em460 nm, NADH buffer; active compounds read high; 1 = no-compound wells, NADH background | 65,000 compounds, 5.5% hits;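 active = at 10 µM, mean starting fluorescence two-fold or more over control wells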;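 note: signal is the first read of a kinetic run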
# NADH coupling: inhibition of NAD/NADH coupling enzymes, library profiling. coupled PK/LDH NADH assays, four targets. IC50, µM (top dose mostly 10 µM), for the others: top-dose inhibition. 65,000 compounds, 0.02% hits;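 active = single-dose screening hits from any of four coupled enzyme assays that gave an IC50 when retested across doses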;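 note: the DPM-DC format reads NADH fluorescence rather than 340 nm absorbance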
# Active calls of the source: *; i = inactive; . = not tested or not shown; + = active, no number. This is a sample that favours compounds with a hit; in the whole collection about 6.8% have one here.
SMILES,Spn PMK inh,A340 absorber,MK inhibit,DPM-DC inhibit,Fluor 339 460,NADH coupling
CCN1CCc2c(sc3c2c(NCc2ccco2)nc2nnnn23)C1,9,1.1,7,i,2.4*,8%
CC(=O)c1ccc(-c2nc3ccccc3n2C)o1,3,1.1,10,.,3*,3%
CC(C)OC(=O)c1cccnc1SCc1cc(=O)n2ccccc2n1,28*,1.1,12,i,1.7,16%
COC(=O)c1c(-c2ccc(F)cc2)csc1NC(=O)c1ccco1,0,1.1,3,i,2*,2%
CCOC(=O)CS(=O)(=O)c1nc(-c2ccccc2)cc(C(F)(F)F)n1,6,0.98,10,i,1,4%
Cc1ccc(OCC(O)CNS(=O)(=O)c2ccccc2C(=O)N2CCCCC2)cc1 (stereo not given),9,0.98,11,i,1.1,7%
COc1cc(CNc2ccc(N3CCOCC3)c(C(=O)O)c2)ccc1OCC(N)=O,2,0.99,6,+,2.3*,7%
CCOCCCn1c(=NC(C)=O)c(C(=O)OCC)cc2c(=O)n3ccccc3nc21,8,1,0,.,2.9*,3%
COCCn1nnnc1CN(Cc1cccnc1)Cc1cc2cc(OC)ccc2[nH]c1=O,13,0.99,0,+,2.2*,8%
Cc1ccc(CNc2ccc3c(c2)OCO3)c(C)c1,0,1.1,0,i,1.2,0%
Fc1cccc(-n2c(-c3ccco3)nc3nc4ccccc4nc32)c1,7,1.1,3,.,3.6*,5%
CC1CN(c2nc3ccccc3nc2C(C#N)C(=O)NCc2ccc3c(c2)OCO3)CC(C)O1 (stereo not given),5,0.99,4,i,1,2%
Cc1cc(C(=O)OCCO)c(C#N)c(N)n1,5,1,6,.,2.9*,2%
C/C(Sc1nnc(Cc2ccccc2)o1)=C(/O)c1ccccc1,7,1,7,i,1.1,5%
Cc1noc(C)c1CSc1nnc2cc(C)c3ccccc3n12,11,1,0,i,1.1,4%
N#Cc1nc(-c2ccccc2F)oc1NC1CCCCC1,0,1.1,3,.,2.1*,2%
CCCCOc1ccccc1C1C(C(=O)OC)=CN(CC)C=C1C(=O)OC,3,1.1,10,.,2.2*,7%
COc1ccc(S(=O)(=O)NCc2ccccn2)c(Cl)c1Cl,4,1.1,4,i,1.1,4%
Cc1ccc(C)c(S(=O)(=O)C(C#N)c2nc3ccccc3nc2N2CCOCC2)c1 (stereo not given),0,1.1,7,i,1.2,3%
CC(=O)Nc1ccc(NS(=O)(=O)c2cn(C)c(=O)n(C)c2=O)cc1,0,1,8,i,1.1,3%
Cc1ccc2cc(CCNC(=O)C(C)(C)C)c(=O)[nH]c2c1,7,1.1,0,i,1.2,2%
COCCNC(=O)c1cc2c(=O)n3cccc(C)c3nc2n(Cc2ccncc2)c1=N,13,1.1,0,.,3.9*,7%
CCOC(=O)CSc1n[nH]c(-c2ccco2)n1,13,1,6,i,1.1,6%
COC(=O)c1cc(NC(=O)C23CCC(C)(C(=O)O2)C3(C)C)cc(C(=O)OC)c1 (stereo not given),0,1,11,i,1.1,4%
Cc1ccc2cc3c(NC(=O)c4ccco4)nn(CC(C)C)c3nc2c1,3,1,2,.,3.9*,3%
SMILES,Spn PMK inh,A340 absorber,MK inhibit,DPM-DC inhibit,Fluor 339 460,NADH coupling
CN1CC=C2C(C#N)=C(N)C(C#N)(C#N)[C@H](c3cccc(Cl)c3)C2C1 (stereo not given in full),0,1,6,i,1.4,4%
COc1ccc(C2OC(=O)c3ccccc3S2)cc1 (stereo not given),0,1,2,i,1.1,1%
O=C(c1ccccc1-c1nc2ccccc2[nH]1)N1CCCCC1,15,0.96,12,i,1.1,9%
COCCNC(=O)c1c[nH]c2ccc(S(=O)(=O)N3CCC4(CC3)OCCO4)cc2c1=O,19,1.1,0,.,2.1*,10%
COc1ccc(-c2cc3ccc(OCc4nn[nH]n4)cc3oc2=O)cc1OC,9,1.2,0,i,1.8,7%
Cc1[nH]c(C)c(C(=O)O)c1CNC1CCCCC1C (stereo not given),17,1,4,i,1.1,7%
COCCOC(=O)C1=C(C)NC2=C(C(=O)CC(C)(C)C2)C1c1cccnc1 (stereo not given),11,1.1,11,.,3.8*,11%
O=C(CN(C(=O)CNS(=O)(=O)c1ccccc1)c1ccc2c(c1)OCCO2)NCc1ccco1,19,1,6,i,1.1,8%
Cc1ccc(NC(=O)N(CCCN2CCOCC2)Cc2cc3cc4c(cc3[nH]c2=O)OCO4)cc1,15,1.1,15,+,2.9*,21%
Cn1nnc2cc(C(=O)N3CCC(c4ccccc4)C3)ccc21 (stereo not given),5,1,2,i,1.1,2%
COc1cc(-c2nnc(COc3ccc4ccccc4c3)o2)cc(OC)c1OC,28*,1,16,i,1,15%
COc1cccc(-c2nc(CS(=O)CC(=O)NCc3ccccc3)c(C)o2)c1 (stereo not given),6,1,3,i,0.98,3%
O=C(NC1=NCCS1)c1nc(-c2ccccc2)n(-c2ccccc2)n1,2,1,0,i,1,1%
Cc1c(C)c2cc(Cl)c(O)c(CN3CCCCC3)c2oc1=O,7,1,0,.,2.5*,1%
Clc1ccc(OCc2nn3c(C4CCCCC4)nnc3s2)cc1,4,1.1,5,i,1.2,4%
c1ccc(-c2nc3nc4ccccc4nc3n2Cc2ccco2)cc1,15,1.1,16,i,1.5,12%
CSc1nc(C2CC2)cc(-c2cccs2)c1C#N,1,1,7,i,1.2,3%
COc1ccc(CNc2oc(COc3ccccc3)nc2C#N)cc1,16,1,5,i,0.96,7%
N#Cc1ccc(-c2ccc(OCC(O)Cn3nnc4ccccc43)cc2)cc1 (stereo not given),0,1,12,i,1.2,4%
Cc1nn(-c2ccccc2)c2sc(C(=O)n3cccn3)cc12,11,1.1,6,.,2.2*,9%
COc1ccc(CNc2oc(C)nc2C#N)cc1,8,1,7,i,1,5%
CCN(CC)CCCNC(=O)c1cn(CCOC)c(=O)c2c1c1ccccc1n2C,10,1,6,.,4.4*,8%
CN(C)CCSc1nnc(-c2ccccc2)o1,5,1,5,+,1.2,18%
CCOc1ccc(C(=O)O)cc1OC,10,1,1,+,0.62,17%
CCCOc1ccc(-c2nnc(-c3ccncc3)o2)cc1,3,1,2,i,2.4*,7%

# Screening results: PubChem, SRMLSC
